PubChem BioAssay
Numbered stars: 1 amine (or outer) side, 2 acyl side, 3 side chain; on linkers, the order of the positions; unused ones are H or OH. Bridge positions count the residues as written; N and C are the ends. Square brackets hold non-standard residues; d marks the D form. Side chains are listed from the residue outwards. Peptide text beside a SMILES is read from it. * marks the point of attachment. ξ: configuration not given here. ΔAla(E,3-NHCONH2) = NC(=O)N/C=C(/N)C(=O)O; X1 = NC1=NCCC(C(N[*:1])C(=O)[*:2])N1; Heptanoyl(6-Me) = CC(C)CCCCC(=O)*; X2 = CCC(C)C(N)C1=NC(C(=O)*)CS1; ξβ3hOrn = NCCCC(N)CC(=O)*; Orn = NCCC[CH](N)C(=O)O; Dab = NCC[CH](N)C(=O)O; Dap = NC[CH](N)C(=O)O

Assay: EMT-state selective cytotoxicity in co-culture – imaging, PC-3E GFP, TEM4-18 mCherry, primary screen (AID 1345086);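 further: cells exposed to compound for 72 h before imaging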
Conditions: PC-3E GFP / TEM4-18 mCherry co-culture, imaging cell counts; measured here: mesenchymal TEM4-18 mCherry cell survival; at 1 µM

Compound	normalised cell number
CC(C)c1c(C(=O)c2ccccc2)c(-c2ccccc2)c(-c2ccc(F)cc2)n1CC[C@@H](O)C[C@@H](O)CC(=O)O	1.12
CC(CCC(=O)O)[C@H]1CCC2C3C(=O)C[C@@H]4CC(=O)CC[C@]4(C)C3CC(=O)[C@@]21C (some centres undefined)	1.05
CC(=O)Nc1cc2ccccc2oc1=O	0.95
CCCCCCCCCCC[C@@H](C[C@H]1OC(=O)[C@H]1CCCCCC)OC(=O)[C@@H](CC(C)C)NC=O	1.07
CC(=O)OCC(=O)[C@@]12OC(C)(C)O[C@@H]1CC1C3C[C@H](F)C4=CC(=O)C=C[C@]4(C)[C@@]3(F)[C@@H](O)C[C@@]12C (some centres undefined)	1.26
CC[C@@H]1OC(=O)C[C@@H](O)[C@H](C)[C@@H](O[C@@H]2O[C@H](C)[C@@H](O)[C@H](N(C)C)[C@H]2O)[C@@H](CCN2C[C@H](C)C[C@H](C)C2)C[C@@H](C)C(=O)/C=C/C(C)=C\[C@@H]1CO[C@@H]1O[C@H](C)[C@@H](O)[C@@H](OC)[C@H]1OC	1.07
O=C(OC[C@H]1O[C@H](OC(=O)c2cc(O)c(O)c(OC(=O)c3cc(O)c(O)c(O)c3)c2)[C@H](OC(=O)c2cc(O)c(O)c(OC(=O)c3cc(O)c(O)c(O)c3)c2)[C@@H](OC(=O)c2cc(O)c(O)c(OC(=O)c3cc(O)c(O)c(O)c3)c2)[C@@H]1OC(=O)c1cc(O)c(O)c(OC(=O)c2cc(O)c(O)c(O)c2)c1)c1cc(O)c(O)c(OC(=O)c2cc(O)c(O)c(O)c2)c1	1.52
CC(C)C1CCC(C(=O)N[C@@H](Cc2ccccc2)C(=O)O)CC1 (some centres undefined)	1.05
CCC(C)C(=O)O[C@H]1C[C@H](O)C=C2C=C[C@H](C)[C@H](CC[C@@H](O)C[C@@H](O)CC(=O)O)C21 (some centres undefined)	1.14
CCC(C)C1NC(=O)C(CCN)NC(=O)C(NC(=O)C(CCN)NC(=O)C(NC(=O)C(CCN)NC(=O)CCCCC(C)C)C(C)O)CCNC(=O)C(C(C)O)NC(=O)C(CCN)NC(=O)C(CCN)NC(=O)C(C(C)CC)NC1=O (centres undefined) ({Heptanoyl(6-Me)}-[Dab]T[Dab][Dab][Dab]II[Dab][Dab]T; lactam 4-C; configuration not given here)	0.9
CC1=C(C(=O)O)N2C(=O)[C@@H](NC(=O)[C@H](N)C3=CCC=CC3)C2SC1 (some centres undefined)	1.14
OC[C@@H](O)C(O[C@@H]1O[C@H](CO)[C@H](O)[C@H](O)[C@H]1O)[C@H](O)[C@@H](O)CO (some centres undefined)	1.06
NCCCC(N)CC(=O)NCC1NC(=O)C(CO)NC(=O)C(N)CNC(=O)C(C2CCN=C(N)N2)NC(=O)/C(=C\NC(N)=O)NC1=O (stereo not drawn) (H-[Dap]S[Dap](ξβ3hOrn)[ΔAla(E,3-NHCONH2)][X1]; lactam 1-C; configuration not given here)	1.09
COCC1=C(C(=O)OC(C)OC(=O)OC(C)C)N2C(=O)[C@@H](NC(=O)/C(=N/OC)c3csc(N)n3)[C@H]2SC1 (some centres undefined)	0.99
C#C[C@]1(OC(C)=O)CCC2C3CCC4=C/C(=N/O)CCC4C3CC[C@@]21CC (some centres undefined)	0.76
CCC(C)C(N)C1=NC(C(=O)NC(CC(C)C)C(=O)NC(CCC(=O)O)C(=O)NC(C(=O)NCCCCC2NC(=O)C(CC(N)=O)NC(=O)C(CC(=O)O)NC(=O)C(Cc3cnc[nH]3)NC(=O)C(Cc3ccccc3)NC(=O)C(C(C)CC)NC(=O)C(CCCN)NC2=O)C(C)CC)CS1 (stereo not drawn) (cyclo(DNK([Ile-Glu-Leu-X2])[Orn]IFH); configuration not given here)	1.06
C[N+](C)(C)CCOP(=O)([O-])OP(=O)(O)OC[C@H]1OC(n2ccc(N)nc2=O)[C@H](O)[C@@H]1O (some centres undefined)	1.22
CCN[C@@H]1C[C@H](N)[C@@H](O[C@H]2OC(CN)=CC[C@H]2N)[C@H](O)[C@H]1OC1OC[C@](C)(O)[C@H](NC)[C@H]1O (some centres undefined)	1
C[C@]12C=CC(=O)C=C1CCC1C2[C@@H](O)C[C@@]2(C)C1CC[C@]2(O)C(=O)COC(=O)CCC(=O)O (some centres undefined)	1.14
O=C(N[C@@H](CO)[C@H](O)c1ccc([N+](=O)[O-])cc1)C(Cl)Cl	1.04
N[C@H](Cc1cc(I)c(Oc2ccc(O)c(I)c2)c(I)c1)C(=O)O	0.99
NC(Cc1c[nH]c2ccccc12)C(=O)O (centres undefined)	1.22
O=C(O)C1=C(CSc2nnnn2CS(=O)(=O)O)CS[C@@H]2C(NC(=O)[C@H](O)c3ccccc3)C(=O)N12 (some centres undefined)	1.03
O=C1O[C@H](C(O)CO)C(O)=C1O (some centres undefined)	1.26
